Here are results for 37 compounds from PubChem BioAssay.

The structures appear in SMILES notation. A number with no mark means an inactive call. Active and inactive are the calls of the source.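 Rule for the calls: active = inhibition above 50%; inactive = the rest.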

The nature of the experiment: human hepatoma cell viability loss – ATP luminescence, cytotoxicity control for P. falciparum antimalarial project, primary screen (AID 2303).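 Note: 0% = DMSO wells and 100% = digitonin-killed cells.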 The settings on record: HepG2 viability, 24-48 h, at 10 µM, active compounds read high.
As for `N#Cc1ccc(-c2ccc(C(=O)NCCCCN3CCC(c4nc5ccccc5[nH]4)CC3)cc2)cc1`, the inhibition is 43%.
In the case of `c1cncc(CCNCc2ccc(-c3ccc(CNC4Cc5ccccc5C4)cc3)cc2)c1`, the inhibition is 32%.
The figure for `O=C(Nc1ccc(Cl)cc1)Nc1cccc(-c2cccc(-c3nc4ccccc4[nH]3)c2)c1` is 70% (active).
To `Cc1cccc2[nH]c(-c3ccc(-c4ccc(CN5CCN(C6CCN(C)CC6)CC5)cc4)cc3)nc12` belongs 99% (active); to `CN(C)CCN(C)Cc1ccc(-c2cccc(NC(=O)c3ccc(Cl)cc3)c2)cc1`, 69% (active); to `O=C(Nc1cccc(-c2ccc(NCCCN3CCCC3)nc2)c1)c1ccccc1`, 22%.
As for `Cc1nnsc1C(=O)Nc1cccc(-c2cccc(-c3nc4ccc(F)cc4[nH]3)c2)c1`, the inhibition is 35%.
The figure for `COc1ccc2nccc([C@@H](O)CN3CCC(NCC(=O)Nc4cc(F)cc(F)c4)CC3)c2n1` is 18%.
As for `Cc1cc(N2CCCCC2)nc2ccc(NC(=O)c3cccc([N+](=O)[O-])c3)cc12`, the inhibition is 9%.
As for `O=S(=O)(c1cc(Cl)sc1Cl)N(CCC(O)(C(F)(F)F)C(F)(F)F)Cc1cccc(O)c1`, the inhibition is -4%.
Consider `CC(=O)Nc1cc(C(=O)Nc2cccc(-c3cccc(-c4nc5ccc(C(F)(F)F)cc5[nH]4)c3)c2)ccc1C`, for which the inhibition is 56% (active).
The figure for `COC(=O)c1ccc(C2OC3(C(=O)c4ccccc4C3=O)C(OC)=C2Cl)cc1C(C)=O` (configuration not stated) is -3%; for `Cc1ccc(S(=O)(=O)N2CCN(C(=O)c3cc(-c4cccs4)[nH]n3)CC2)c(C)c1` it is -1%.
To `O=C(NCCCN1CCOCC1)c1csc(Nc2ccc(Cl)c(Cl)c2)n1` belongs 5%; to `CCCc1cc(Cc2cnc(N)nc2N)ccc1OCCCCCC(=O)OCC`, -11%.
The figure for `CC(=NNC(=S)Nc1ccccc1Cl)c1ccccn1` is 69% (active); for `O=C(Cn1c(CCc2cccc(F)c2F)nc(=O)c2cccnc21)N(Cc1ccc(-c2ccc(C(F)(F)F)cc2)cc1)C1CCN(C2CCOCC2)CC1` it is 100% (active); for `CCn1c(-c2ccccc2)cc2nnc3ccccc3c21` it is 34%.
Regarding `CCCc1ccc(S(=O)(=O)NC2CCN(c3ccnc(Nc4ccc(OC)cc4)n3)C2)cc1` (configuration not stated), the inhibition was 42%.
For the compound `O=C(C=Cc1cccs1)Nc1ccc(-c2nc3ccccc3[nH]2)cc1`, the inhibition was -4%.
The figure for `O=C(CC1SC(N2N=C(c3cccs3)CC2c2ccccc2)=NC1=O)Nc1ccc(Cl)cc1` (configuration not stated) is 18%; for `O=C(NCc1ccc(Cl)c(Cl)c1)c1ccc(-c2nc3ccc(Cl)cc3[nH]2)cc1` it is 20%.
The figure for `C=C[C@H]1CN(CCCCCCC)CC[C@H]1CC(=O)Nc1cnnc2ccc(OC)cc12` is 12%; for `O=C(Cc1ccc(NC(=O)c2ccc(O)c(-c3ccc(Cl)c(Cl)c3)c2)cc1)NCCc1ccc(Cl)c(Cl)c1` it is -6%.
To `COc1cc2c(c(Cl)c1OC)CCN(Cc1ccccc1)CC2c1ccc(C(N)=O)cc1` (configuration not stated) belongs 7%; to `Clc1cnc2ccc3c(c2c1CCN1CCC(NCc2cc4c(cn2)OCCO4)CC1)OCCO3`, 3%.
Take `Cc1cccc2[nH]c(-c3cccc(-c4ccc(CNCCCN5CCCC5=O)cc4)c3)nc12`: the inhibition was 5%.
To `Cc1nc2nc(N)nc(N)c2c(C)c1Cc1ccccc1` belongs 62% (active); to `CC(C)(C)c1ccc(C(=O)Nc2cccc(Nc3c(C(=O)NCc4cccc(C(F)(F)F)c4)cnc4c(O)cccc34)c2)cc1`, 40%.
In the case of `NCCCNc1nccc(N2CCc3ncnc(Nc4ccc(OCc5cccc(F)c5)c(Cl)c4)c3C2)n1`, the inhibition was 18%.
On to `COc1cc2nc(N3CCC(CNC(=O)c4cccc5cccnc45)CC3)nc(N)c2cc1OC`, for which the inhibition is 34%.
The figure for `S=C(Nc1cccc(Cl)c1)NC1CCN(c2ccnc3cc(Cl)ccc23)C1` (configuration not stated) is 16%; for `Cc1cccc2[nH]c(-c3cccc(-c4ccc(NC(=O)C(=O)c5cccn5C)cc4)c3)nc12` it is 45%; for `Cc1cc(N[C@@H](Cc2ccccc2)C(=O)NCc2cccc(F)c2)nc(Nc2ccccc2)n1` it is 20%.
Turning to `CN1CCCN(Cc2ccc(-c3ccc(NC(=O)c4cccc(Cl)c4)cc3)cc2)CC1`, the inhibition is 55% (active).
`CCS(=O)(=O)c1ccc(-c2cnc3[nH]cc(-c4ccc(N)cc4)c3c2)cc1`: the inhibition is 24%.
As to `CC(C)c1ccc(OCC(O)CN(CCN2CCOCC2)C(=O)Nc2ccc(Br)cc2)cc1` (configuration not stated), the inhibition was 6%.

As usually defined, the inhibition is the relative decrease from the control value, in per cent.
